The supplement of paper PMC6555819

Tests used:
Experiment in all cases: PBM binding z-score (relative to random genomic background probes); higher = stronger binding; sequences stand for … in GC…GCGATTGACAGCGTAGAATGAAGG
[1] = test system: RARb homodimer (NR concentration 270 nM)
Outline: (§1)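 Binding z-scores were set against random background probes. The data came from custom Agilent 4×180K protein-binding microarrays carrying double-stranded probes with 34-nt variable regions, incubated 1 h with ligand-free nuclear receptor dimers. Partner-specific antibodies detected binding, and scanned fluorescence was regression-normalized.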

[2] = test system: RARg:RXRa (NR concentration 270 nM, RXRa partner concentration 90 nM)
Outline: as §1

[3] = test system: RARg homodimer (NR concentration 270 nM)
Outline: as §1

[4] = test system: RXRa DBDmut IVT, anti-RXR (DBD mutation: RXRa K156A/R161A, NR concentration 90 nM)
Outline: as §1

[5] = test system: RXRa homodimer (NR concentration 180 nM)
Outline: as §1

[6] = test system: THRa:RXRa (NR concentration 90 nM, RXRa partner concentration 90 nM)
Outline: as §1

[7] = test system: THRa homodimer (NR concentration 90 nM)
Outline: as §1

[8] = test system: VDR homodimer (NR concentration 270 nM)
Outline: as §1

Sequence	PBM binding z-score [1]	PBM binding z-score [2]	PBM binding z-score [3]	PBM binding z-score [4]	PBM binding z-score [5]	PBM binding z-score [6]	PBM binding z-score [7]	PBM binding z-score [8]
CCAGCTAGGTCAATGGTCAGCTAAAGCAGCTCGC	2.83	3.55	4.15	1.51	2.04	2.1	0.209	0.021
ACTATTGGTTGACTTAGGGCAACCGATACGACGC	0.788	0.838	0.894	0.419	0.479	1.66	0.213	-0.0545
TACCCTAGGTCATGCGGGCCAGTATAGTGTCGGC	3.28	4.07	4.89	0.8	3.33	3.18	1.48	1.26
GCAGACAGGTGAAACGCAGGTAACTTAGGGTGGC	0.119	0.872	0.154	-0.334	0.754	1.55	-0.353	-0.61
ACTTACGGGTCGACGAGGTTATAGCACGCGTATA	1.57	2.39	1.72	1.2	2.93	3.05	0.75	2.03
TAGCCTAGGTCAGATCGGGACAGTATACGCTATA	2.11	2.85	3.78	-0.412	1.76	4.67	0.686	-0.152
AGAATGAGGTTATACGTAGATCAAGGAAGAAAGT	0.606	1.96	1.11	1.82	2.3	2.04	0.406	0.854
AGTCAAGGTTCAGGACGAGGTAACGTAAAGCACG	1.55	3.45	2.41	2.61	2.19	3.55	1.75	2.25
ACTAGCAGGCCAAGGTTCACTCAAGATTAGTCCG	1.66	1.53	1.15	1.75	1.58	1.31	0.0178	3.42
CCTACTCGGCCATCAGGTCATTGATATCAACGTT	3.21	2.43	2.51	1.21	1.33	3.16	3.66	2.42
CCAGACAGGTGAAAGGTAACTTAGTCTGGTACGC	0.975	1.23	0.78	0.208	2.05	0.818	-0.205	-0.23
TTACCAAGGTGAAGATCGTTGATCCCTCTGTAGA	0.271	0.271	0.232	-0.349	0.567	1.58	0.0556	-0.499
AGAACGACGGCAATGAGTTGATAGCACGGGTGGC	-0.961	-0.245	-0.185	-0.402	0.0598	-0.626	-1.12	-0.0582
GATACAGGATCAAGGCCAGAGTACGCGTATTGAT	0.0211	0.189	0.325	-0.499	0.195	-0.265	-0.214	0.147
CAAACTAGGTCACGAAAGGTAAAAGTCGAATGAC	3.34	5.16	5.56	2.02	4.2	4.18	1.49	0.85
TCATATAGGTAATGGTGAAAGTCGAACGATATGA	-0.191	0.377	0.547	0.843	0.587	-0.0618	-0.634	-0.582
ATATGTAGGTTACTTCCGGGTCATTCAGGCTATG	3.02	3.9	2.02	1.23	3.02	3.91	2.57	2.58
GCTGCTAGGTCAACTGATGGTCAGATAAAGCTCG	3.52	5.33	5.41	1.79	3.01	2.9	1.07	0.346
ATCTCTAGGTAACCAACTTCAGTGAATGCCGAAC	0.171	0.209	0.26	0.264	0.158	0.65	0.878	0.195
TCTATTAGCTGAAGGGCAACCGACGAGTCCGTTT	0.986	0.404	0.211	0.755	0.365	-0.0875	-0.551	0.695
AGTCAAACTTCACTAGGTAACGTAAGATTCAGCT	-0.374	0.121	0.346	0.238	-0.0168	0.342	0.203	-0.395
CGTCCAAGGTCATAGGTGGTCAGTGAAGACAGAT	4.26	5.65	5.75	3.99	5.94	4.18	2.79	3.02
ATATGCAGGTTACATCCGGGTCATTCAGGCTATG	2.86	4.04	2.1	0.784	3.53	3.97	2.19	2.77
ATCTCTAGGTACAAGTTCAGTGAATCCCGAGGAT	1.52	0.997	1.14	1.93	0.729	0.819	0.457	2.83
TCAGAGAGGTGAAGGTAACTCAGGTACGCAGTCG	1.34	1.54	1.36	1.31	1.85	2.04	0.401	0.316
CCTATTAGTTGACGATAAGGGCAACCGAAGCTCG	1.43	0.95	0.873	0.16	0.582	1.57	0.591	0.415
TTACCACGGTGAAGGTCGTTGATCCCTCTGTAGA	1.29	0.459	0.382	-0.000966	1.37	0.834	0.375	0.451
TATACAGGGCCAAAGGCCAGAGTACGAATGTCGA	1.12	1.16	1.47	-0.775	0.74	-0.149	-0.814	0.291
